# Paper PMC11006913
# Positions count from the first letter of the chain named.
# Assays:
# Assay in all cases: PBM; 200 nM protein, PBS
# Details in all cases: dsDNA, one strand shown
# [1] = target: PITX2 (Homo sapiens, UniProt Q99697 72-157)
# [2] = target: CRX (Homo sapiens, UniProt O43186 26-111, R41L)
# [3] = target: T1, PAX4 (Homo sapiens, UniProt O43316 9-242, F177V)
# T1 sequence: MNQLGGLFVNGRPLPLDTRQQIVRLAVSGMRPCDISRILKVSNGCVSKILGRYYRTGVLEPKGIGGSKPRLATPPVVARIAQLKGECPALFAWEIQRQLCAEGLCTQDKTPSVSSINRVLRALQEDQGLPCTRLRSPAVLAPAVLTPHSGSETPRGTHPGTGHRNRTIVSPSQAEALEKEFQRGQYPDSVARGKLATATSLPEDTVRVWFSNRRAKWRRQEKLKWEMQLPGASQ
# [4] = target: VAX1 (Homo sapiens, UniProt Q5SQQ9 86-172)
# [5] = target: VAX1 (Homo sapiens, UniProt Q5SQQ9 86-172, T142I)
# [6] = target: VAX1 (Homo sapiens, UniProt Q5SQQ9 86-172, K157R)
# [7] = target: HOXA4 (Homo sapiens, UniProt Q00056 201-287)
# [8] = target: T2, PAX4 (Homo sapiens, UniProt O43316 9-242, F177Y)
# T2 sequence: T1 sequence with V169Y
# [9] = target: T3, PAX4 (Homo sapiens, UniProt O43316 9-242, R227W)
# T3 sequence: T1 sequence with V169F, R219W
# [10] = target: HOXD13 (Homo sapiens, UniProt P35453 263-343)
# [11] = target: HOXD13 (Homo sapiens, UniProt P35453 263-343, T313A)
# [12] = target: T4, NKX2-6 (Homo sapiens, UniProt A6NCS4 118-204, F151L)
# T4 sequence: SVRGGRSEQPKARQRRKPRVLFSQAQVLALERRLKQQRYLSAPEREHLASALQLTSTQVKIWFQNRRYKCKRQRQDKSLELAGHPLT
# [13] = target: HOXA4 (Homo sapiens, UniProt Q00056 201-287, W262F)
# [14] = target: HOXC10 (Homo sapiens, UniProt Q9NYD6 254-340, K271E)
# [15] = target: PRRX1 (Homo sapiens, UniProt P54821 80-166)
# [16] = target: PROP1 (Homo sapiens, UniProt O75360 56-141)
# [17] = target: PROP1 (Homo sapiens, UniProt O75360 56-141, F88S)
# [18] = target: MSX2 (Homo sapiens, UniProt P35548 130-214)
# [19] = target: MSX2 (Homo sapiens, UniProt P35548 130-214, F161Y)
# [20] = target: T5, SIX6 (Homo sapiens, UniProt O95475 114-200, L167V)
# T5 sequence: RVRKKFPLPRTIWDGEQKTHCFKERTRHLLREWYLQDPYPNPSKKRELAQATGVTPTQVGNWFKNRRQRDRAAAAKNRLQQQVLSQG
# Chain of HOXC10 (Q9NYD6 254-340 K271E): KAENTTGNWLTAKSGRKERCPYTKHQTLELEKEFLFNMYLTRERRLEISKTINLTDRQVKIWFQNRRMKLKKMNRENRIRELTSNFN
# Chain of MSX2 (Homo sapiens, UniProt P35548 130-214, F161Y) (P35548 130-214 F161Y): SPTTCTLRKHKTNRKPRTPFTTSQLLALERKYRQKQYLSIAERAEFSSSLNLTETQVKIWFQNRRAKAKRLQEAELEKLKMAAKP
# Chain of HOXD13 (Homo sapiens, UniProt P35453 263-343) (P35453 263-343): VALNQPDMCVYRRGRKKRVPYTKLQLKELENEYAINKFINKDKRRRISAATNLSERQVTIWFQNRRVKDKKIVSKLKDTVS
# Chain of HOXA4 (Homo sapiens, UniProt Q00056 201-287) (Q00056 201-287): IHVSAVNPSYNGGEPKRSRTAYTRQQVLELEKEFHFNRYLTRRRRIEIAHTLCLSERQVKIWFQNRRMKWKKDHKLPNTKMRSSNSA
# Chain of HOXD13 (Homo sapiens, UniProt P35453 263-343, T313A) (P35453 263-343 T313A): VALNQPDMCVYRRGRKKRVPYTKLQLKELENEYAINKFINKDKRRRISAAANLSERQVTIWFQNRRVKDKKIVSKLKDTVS
# Chain of MSX2 (Homo sapiens, UniProt P35548 130-214) (P35548 130-214): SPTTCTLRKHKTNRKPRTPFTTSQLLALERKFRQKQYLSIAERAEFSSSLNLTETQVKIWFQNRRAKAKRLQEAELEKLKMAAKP
# Chain of CRX (O43186 26-111 R41L): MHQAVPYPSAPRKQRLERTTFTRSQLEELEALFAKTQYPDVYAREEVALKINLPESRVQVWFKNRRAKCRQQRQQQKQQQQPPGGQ
# Chain of VAX1 (Homo sapiens, UniProt Q5SQQ9 86-172) (Q5SQQ9 86-172): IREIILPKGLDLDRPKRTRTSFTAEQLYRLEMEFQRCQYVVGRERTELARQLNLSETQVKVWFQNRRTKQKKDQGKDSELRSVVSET
# Chain of VAX1 (Homo sapiens, UniProt Q5SQQ9 86-172, K157R) (Q5SQQ9 86-172 K157R): as the sequence (Q5SQQ9 86-172) above, with K72R counted along it
# Chain of VAX1 (Homo sapiens, UniProt Q5SQQ9 86-172, T142I) (Q5SQQ9 86-172 T142I): as the sequence (Q5SQQ9 86-172) above, with T57I counted along it
# Chain of HOXA4 (Homo sapiens, UniProt Q00056 201-287, W262F) (Q00056 201-287 W262F): as the sequence (Q00056 201-287) above, with W62F counted along it
# Chain of PRRX1 (P54821 80-166): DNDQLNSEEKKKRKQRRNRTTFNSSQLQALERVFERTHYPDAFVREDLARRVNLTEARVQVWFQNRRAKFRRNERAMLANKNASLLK
# Chain of PROP1 (Homo sapiens, UniProt O75360 56-141, F88S) (O75360 56-141 F88S): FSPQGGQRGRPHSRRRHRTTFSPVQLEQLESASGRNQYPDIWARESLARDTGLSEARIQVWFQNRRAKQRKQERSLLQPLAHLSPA
# Chain of PROP1 (Homo sapiens, UniProt O75360 56-141) (O75360 56-141): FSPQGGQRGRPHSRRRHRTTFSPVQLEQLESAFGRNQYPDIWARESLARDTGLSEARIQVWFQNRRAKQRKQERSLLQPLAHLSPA
sequence,measurement,setting,value
GCACGCCA,binding signal,[1],"7.9 upbm affinity estimate (log intensity, higher = more binding, comparable within an allelic series)"
CGAGATTA,binding signal,[1],"12.3 upbm affinity estimate (log intensity, higher = more binding, comparable within an allelic series)"
same,binding signal,[2],"12.4 upbm affinity estimate (log intensity, higher = more binding, comparable within an allelic series)"
AAGCTGAA,binding signal,[1],"9.66 upbm affinity estimate (log intensity, higher = more binding, comparable within an allelic series)"
ATATAATC,binding signal,[3],"10.6 upbm affinity estimate (log intensity, higher = more binding, comparable within an allelic series)"
same,binding signal,[4],"10.1 upbm affinity estimate (log intensity, higher = more binding, comparable within an allelic series)"
same,binding signal,[5],"10.1 upbm affinity estimate (log intensity, higher = more binding, comparable within an allelic series)"
same,binding signal,[2],"12.3 upbm affinity estimate (log intensity, higher = more binding, comparable within an allelic series)"
same,binding signal,[6],"9.94 upbm affinity estimate (log intensity, higher = more binding, comparable within an allelic series)"
AAGATAAC,binding signal,[7],"10.8 upbm affinity estimate (log intensity, higher = more binding, comparable within an allelic series)"
ATAATTCA,binding signal,[3],"10.7 upbm affinity estimate (log intensity, higher = more binding, comparable within an allelic series)"
same,binding signal,[8],"11.1 upbm affinity estimate (log intensity, higher = more binding, comparable within an allelic series)"
same,binding signal,[9],"10.9 upbm affinity estimate (log intensity, higher = more binding, comparable within an allelic series)"
ATCGTAAC,binding signal,[10],"11 upbm affinity estimate (log intensity, higher = more binding, comparable within an allelic series)"
same,binding signal,[11],"10.9 upbm affinity estimate (log intensity, higher = more binding, comparable within an allelic series)"
TAAATGAA,binding signal,[10],"10.9 upbm affinity estimate (log intensity, higher = more binding, comparable within an allelic series)"
same,binding signal,[11],"10.9 upbm affinity estimate (log intensity, higher = more binding, comparable within an allelic series)"
AAGTGTTA,binding signal,[10],"10.7 upbm affinity estimate (log intensity, higher = more binding, comparable within an allelic series)"
same,binding signal,[12],"10.7 upbm affinity estimate (log intensity, higher = more binding, comparable within an allelic series)"
ATTATATG,binding signal,[3],"10.6 upbm affinity estimate (log intensity, higher = more binding, comparable within an allelic series)"
ATCATGTC,binding signal,[7],"11 upbm affinity estimate (log intensity, higher = more binding, comparable within an allelic series)"
same,binding signal,[13],"10.3 upbm affinity estimate (log intensity, higher = more binding, comparable within an allelic series)"
CTAATATA,binding signal,[3],"10.8 upbm affinity estimate (log intensity, higher = more binding, comparable within an allelic series)"
same,binding signal,[8],"10.9 upbm affinity estimate (log intensity, higher = more binding, comparable within an allelic series)"
same,binding signal,[9],"10.9 upbm affinity estimate (log intensity, higher = more binding, comparable within an allelic series)"
CTTAGTTA,binding signal,[7],"11 upbm affinity estimate (log intensity, higher = more binding, comparable within an allelic series)"
ATAACGAC,binding signal,[10],"11 upbm affinity estimate (log intensity, higher = more binding, comparable within an allelic series)"
same,binding signal,[11],"10.8 upbm affinity estimate (log intensity, higher = more binding, comparable within an allelic series)"
ATTAAACA,binding signal,[10],"11.3 upbm affinity estimate (log intensity, higher = more binding, comparable within an allelic series)"
same,binding signal,[11],"11.2 upbm affinity estimate (log intensity, higher = more binding, comparable within an allelic series)"
TGATAAAA,binding signal,[10],"11.3 upbm affinity estimate (log intensity, higher = more binding, comparable within an allelic series)"
same,binding signal,[11],"11.2 upbm affinity estimate (log intensity, higher = more binding, comparable within an allelic series)"
CATATGTA,binding signal,[7],"10.8 upbm affinity estimate (log intensity, higher = more binding, comparable within an allelic series)"
AAAATTAA,binding signal,[10],"10.9 upbm affinity estimate (log intensity, higher = more binding, comparable within an allelic series)"
same,binding signal,[11],"10.8 upbm affinity estimate (log intensity, higher = more binding, comparable within an allelic series)"
AATATAGT,binding signal,[10],"11 upbm affinity estimate (log intensity, higher = more binding, comparable within an allelic series)"
same,binding signal,[11],"11.1 upbm affinity estimate (log intensity, higher = more binding, comparable within an allelic series)"
ATAACTAA,binding signal,[10],"10.9 upbm affinity estimate (log intensity, higher = more binding, comparable within an allelic series)"
same,binding signal,[11],"11 upbm affinity estimate (log intensity, higher = more binding, comparable within an allelic series)"
ATATTATG,binding signal,[3],"10.7 upbm affinity estimate (log intensity, higher = more binding, comparable within an allelic series)"
same,binding signal,[9],"10.9 upbm affinity estimate (log intensity, higher = more binding, comparable within an allelic series)"
TCCTTTAA,binding signal,[7],"11.1 upbm affinity estimate (log intensity, higher = more binding, comparable within an allelic series)"
ATTTCTTA,binding signal,[7],"11.1 upbm affinity estimate (log intensity, higher = more binding, comparable within an allelic series)"
ATGATATA,binding signal,[3],"10.7 upbm affinity estimate (log intensity, higher = more binding, comparable within an allelic series)"
AACATAAA,binding signal,[14],"11.3 upbm affinity estimate (log intensity, higher = more binding, comparable within an allelic series)"
AGTATACA,binding signal,[10],"10.6 upbm affinity estimate (log intensity, higher = more binding, comparable within an allelic series)"
same,binding signal,[11],"10.7 upbm affinity estimate (log intensity, higher = more binding, comparable within an allelic series)"
CTCGTTAC,binding signal,[10],"11.1 upbm affinity estimate (log intensity, higher = more binding, comparable within an allelic series)"
same,binding signal,[11],"10.9 upbm affinity estimate (log intensity, higher = more binding, comparable within an allelic series)"
ATTCAAGC,binding signal,[7],"11 upbm affinity estimate (log intensity, higher = more binding, comparable within an allelic series)"
GATTTGAA,binding signal,[7],"10.8 upbm affinity estimate (log intensity, higher = more binding, comparable within an allelic series)"
CAAGATAA,binding signal,[7],"10.9 upbm affinity estimate (log intensity, higher = more binding, comparable within an allelic series)"
AAGATTGT,binding signal,[7],"10.7 upbm affinity estimate (log intensity, higher = more binding, comparable within an allelic series)"
ACATAAAT,binding signal,[14],"11.3 upbm affinity estimate (log intensity, higher = more binding, comparable within an allelic series)"
AAGTTATT,binding signal,[10],"10.9 upbm affinity estimate (log intensity, higher = more binding, comparable within an allelic series)"
same,binding signal,[4],"10.1 upbm affinity estimate (log intensity, higher = more binding, comparable within an allelic series)"
same,binding signal,[11],"10.8 upbm affinity estimate (log intensity, higher = more binding, comparable within an allelic series)"
same,binding signal,[5],"9.9 upbm affinity estimate (log intensity, higher = more binding, comparable within an allelic series)"
same,binding signal,[6],"9.7 upbm affinity estimate (log intensity, higher = more binding, comparable within an allelic series)"
AATCATAT,binding signal,[10],"11 upbm affinity estimate (log intensity, higher = more binding, comparable within an allelic series)"
same,binding signal,[11],"11 upbm affinity estimate (log intensity, higher = more binding, comparable within an allelic series)"
ACGAAATA,binding signal,[7],"10.7 upbm affinity estimate (log intensity, higher = more binding, comparable within an allelic series)"
ATAAACGA,binding signal,[10],"11.4 upbm affinity estimate (log intensity, higher = more binding, comparable within an allelic series)"
same,binding signal,[11],"11.2 upbm affinity estimate (log intensity, higher = more binding, comparable within an allelic series)"
ATATACAT,binding signal,[3],"10.6 upbm affinity estimate (log intensity, higher = more binding, comparable within an allelic series)"
ATTTTAAC,binding signal,[10],"11.2 upbm affinity estimate (log intensity, higher = more binding, comparable within an allelic series)"
same,binding signal,[15],"11.9 upbm affinity estimate (log intensity, higher = more binding, comparable within an allelic series)"
TAATAGCA,binding signal,[10],"11 upbm affinity estimate (log intensity, higher = more binding, comparable within an allelic series)"
same,binding signal,[16],"9.06 upbm affinity estimate (log intensity, higher = more binding, comparable within an allelic series)"
same,binding signal,[17],"7.3 upbm affinity estimate (log intensity, higher = more binding, comparable within an allelic series)"
CGTTATTA,binding signal,[10],"11.2 upbm affinity estimate (log intensity, higher = more binding, comparable within an allelic series)"
same,binding signal,[11],"11.1 upbm affinity estimate (log intensity, higher = more binding, comparable within an allelic series)"
AGCAAATC,binding signal,[7],"10.9 upbm affinity estimate (log intensity, higher = more binding, comparable within an allelic series)"
CTTAAAAG,binding signal,[7],"10.4 upbm affinity estimate (log intensity, higher = more binding, comparable within an allelic series)"
ATTGTATA,binding signal,[3],"10.5 upbm affinity estimate (log intensity, higher = more binding, comparable within an allelic series)"
AGTCCTAA,binding signal,[18],"11.4 upbm affinity estimate (log intensity, higher = more binding, comparable within an allelic series)"
same,binding signal,[19],"11.2 upbm affinity estimate (log intensity, higher = more binding, comparable within an allelic series)"
ACATGTTA,binding signal,[18],"10.7 upbm affinity estimate (log intensity, higher = more binding, comparable within an allelic series)"
AAACGATC,binding signal,[18],"10.9 upbm affinity estimate (log intensity, higher = more binding, comparable within an allelic series)"
same,binding signal,[19],"10.8 upbm affinity estimate (log intensity, higher = more binding, comparable within an allelic series)"
ACCGATAA,binding signal,[18],"11.2 upbm affinity estimate (log intensity, higher = more binding, comparable within an allelic series)"
same,binding signal,[19],"11.1 upbm affinity estimate (log intensity, higher = more binding, comparable within an allelic series)"
AATCGCAT,binding signal,[18],"10.9 upbm affinity estimate (log intensity, higher = more binding, comparable within an allelic series)"
same,binding signal,[19],"10.8 upbm affinity estimate (log intensity, higher = more binding, comparable within an allelic series)"
ACAGATTG,binding signal,[18],"10.8 upbm affinity estimate (log intensity, higher = more binding, comparable within an allelic series)"
same,binding signal,[19],"10.8 upbm affinity estimate (log intensity, higher = more binding, comparable within an allelic series)"
ATAAATAC,binding signal,[18],"11.3 upbm affinity estimate (log intensity, higher = more binding, comparable within an allelic series)"
same,binding signal,[19],"11.3 upbm affinity estimate (log intensity, higher = more binding, comparable within an allelic series)"
AGTTTTAT,binding signal,[14],"11.3 upbm affinity estimate (log intensity, higher = more binding, comparable within an allelic series)"
AAGCAAAT,binding signal,[18],"11.3 upbm affinity estimate (log intensity, higher = more binding, comparable within an allelic series)"
same,binding signal,[19],"11.1 upbm affinity estimate (log intensity, higher = more binding, comparable within an allelic series)"
ACCTCAAT,binding signal,[18],"11 upbm affinity estimate (log intensity, higher = more binding, comparable within an allelic series)"
same,binding signal,[19],"10.9 upbm affinity estimate (log intensity, higher = more binding, comparable within an allelic series)"
AACAAGAG,binding signal,[18],"10.3 upbm affinity estimate (log intensity, higher = more binding, comparable within an allelic series)"
GGAAATAA,binding signal,[18],"11.7 upbm affinity estimate (log intensity, higher = more binding, comparable within an allelic series)"
same,binding signal,[19],"11.4 upbm affinity estimate (log intensity, higher = more binding, comparable within an allelic series)"
AAGAATCA,binding signal,[18],"10.8 upbm affinity estimate (log intensity, higher = more binding, comparable within an allelic series)"
same,binding signal,[19],"10.6 upbm affinity estimate (log intensity, higher = more binding, comparable within an allelic series)"
CACATAAA,binding signal,[14],"11.3 upbm affinity estimate (log intensity, higher = more binding, comparable within an allelic series)"
same,binding signal,[11],"11.6 upbm affinity estimate (log intensity, higher = more binding, comparable within an allelic series)"
TCAACTAA,binding signal,[18],"11.2 upbm affinity estimate (log intensity, higher = more binding, comparable within an allelic series)"
same,binding signal,[19],"11 upbm affinity estimate (log intensity, higher = more binding, comparable within an allelic series)"
GCAGTAAA,binding signal,[14],"11.1 upbm affinity estimate (log intensity, higher = more binding, comparable within an allelic series)"
AGATATCT,binding signal,[20],"10.8 upbm affinity estimate (log intensity, higher = more binding, comparable within an allelic series)"
GAATAAAA,binding signal,[18],"11 upbm affinity estimate (log intensity, higher = more binding, comparable within an allelic series)"
same,binding signal,[19],"10.9 upbm affinity estimate (log intensity, higher = more binding, comparable within an allelic series)"
GTAGTAAA,binding signal,[14],"11.1 upbm affinity estimate (log intensity, higher = more binding, comparable within an allelic series)"
